Reference: PubChem BioAssay AID1159580 (chemical genetic matrix, 2015)
In all, about 5,500 compounds went through this assay and about 2,000 (36%) were called active. Not shown: some 18% with an inconclusive outcome. Cut-off read from the data, not from the text of the source: active = normalized growth mostly below about 0.91 (no sharp cut-off); inconclusive = no clear call, values can overlap the other calls; inactive = mostly above about 0.92. The list shows a part of the results.

Experiment: chemical genetic growth profiling, strain panel (AID 1159580);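 note: tested at 20 µM; growth read once vehicle control cultures reached saturation at 30 °C; 1 = growth at the plate median or of vehicle wells; lower values mean less growth of the strain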
Details: growth OD

Measured: normalized growth

CC1=C(/C=C/C(C)=C/C=C/C(C)=C/CO)C(C)(C)CCC1
inactive: S. cerevisiae deletion strains, locus YJR043C, strain POL32, active compounds read low 0.985 | S. cerevisiae deletion strains, locus YJR066W, strain TOR1, active compounds read low 0.94 | S. cerevisiae deletion strains, locus YKL009W, strain mrt4, active compounds read low 0.993 | S. cerevisiae deletion strains, locus YKL068W, active compounds read low 0.997 | S. cerevisiae deletion strains, locus YKL085W, strain MDH1 (second series), active compounds read low 0.972 | S. cerevisiae deletion strains, locus YKL085W, strain MDH1, active compounds read low 0.972 | S. cerevisiae deletion strains, locus YKL160W, strain elf1, active compounds read low 1.04 | S. cerevisiae deletion strains, locus YKL190W, strain CNB1, active compounds read low 0.991 | S. cerevisiae deletion strains, locus YKR001C, strain vps1, active compounds read low 0.984 | S. cerevisiae deletion strains, locus YKR026C, strain gcn3, active compounds read low 1.02 | S. cerevisiae deletion strains, locus YKR091W, strain srl3, active compounds read low 1.01 | S. cerevisiae deletion strains, locus YLL001W, strain dnm1, active compounds read low 0.975 | S. cerevisiae deletion strains, locus YLL026W, active compounds read low 1.03 | S. cerevisiae deletion strains, locus YLL041C, strain sdh2, active compounds read low 0.99 | S. cerevisiae deletion strains, locus YLR027C, strain aat2, active compounds read low 1.01 | S. cerevisiae deletion strains, locus YLR039C, strain RIC1, active compounds read low 1.01 | S. cerevisiae deletion strains, locus YLR058C, strain SHM2, active compounds read low 0.976 | S. cerevisiae deletion strains, locus YLR102C, strain apc9, active compounds read low 1 | S. cerevisiae deletion strains, locus YLR113W, strain HOG1, active compounds read low 1 | S. cerevisiae deletion strains, locus YLR221C, strain rsa3, active compounds read low 0.973 | S. cerevisiae deletion strains, locus YLR258W, strain gsy2, active compounds read low 1.03 | S. cerevisiae deletion strains, locus YLR262C, strain YPT6 (second series), active compounds read low 0.972 | S. cerevisiae deletion strains, locus YLR262C, strain YPT6, active compounds read low 0.934 | S. cerevisiae deletion strains, locus YLR268W, strain sec22, active compounds read low 1 | S. cerevisiae deletion strains, locus YLR320W, strain mms22, active compounds read low 0.972 | S. cerevisiae deletion strains, locus YLR330W, strain CHS5, active compounds read low 1 | S. cerevisiae deletion strains, locus YLR342W, strain FKS1 (second series), active compounds read low 1.1 | S. cerevisiae deletion strains, locus YLR342W, strain FKS1, active compounds read low 1.03 | S. cerevisiae deletion strains, locus YLR357W, strain rsc2, active compounds read low 1.01 | S. cerevisiae deletion strains, locus YLR370C, strain arc18, active compounds read low 1.01 | S. cerevisiae deletion strains, locus YLR371W, strain rom2, active compounds read low 1.02 | S. cerevisiae deletion strains, locus YLR384C, strain iki3, active compounds read low 1.01 | S. cerevisiae deletion strains, locus YLR418C, strain cdc73, active compounds read low 0.965 | S. cerevisiae deletion strains, locus YML016C, strain PPZ1, active compounds read low 0.998 | S. cerevisiae deletion strains, locus YML032C, strain rad52, active compounds read low 1.01 | S. cerevisiae deletion strains, locus YML120C, strain ndi1, active compounds read low 1 | S. cerevisiae deletion strains, locus YML124C, strain tub3, active compounds read low 0.996 | S. cerevisiae deletion strains, locus YMR058W, strain fet3, active compounds read low 0.998 | S. cerevisiae deletion strains, locus YMR078C, strain ctf18, active compounds read low 1 | S. cerevisiae deletion strains, locus YMR125W, strain sto1, active compounds read low 1.02 | S. cerevisiae deletion strains, locus YMR129W, active compounds read low 1.02 | S. cerevisiae deletion strains, locus YMR205C, strain PFK2, active compounds read low 0.96 | S. cerevisiae deletion strains, locus YMR223W, strain ubp8, active compounds read low 0.998 | S. cerevisiae deletion strains, locus YMR231W, strain pep5, active compounds read low 0.997 | S. cerevisiae deletion strains, locus YMR307W, strain GAS1, active compounds read low 0.982 | S. cerevisiae deletion strains, locus YNL067W, strain RPL9B, active compounds read low 0.962 | S. cerevisiae deletion strains, locus YNL071W, strain lat1, active compounds read low 1.03 | S. cerevisiae deletion strains, locus YNL183C, strain NPR1, active compounds read low 0.938 | S. cerevisiae deletion strains, locus YNL209W, strain ssb2, active compounds read low 1.02 | S. cerevisiae deletion strains, locus YNL233W, strain BNI4, active compounds read low 0.974 | S. cerevisiae deletion strains, locus YNL248C, strain rpa49, active compounds read low 1.09 | S. cerevisiae deletion strains, locus YNL250W, strain rad50, active compounds read low 0.982 | S. cerevisiae deletion strains, locus YNL271C, strain bni1, active compounds read low 1.01 | S. cerevisiae deletion strains, locus YNL298W, strain CLA4, active compounds read low 1.01 | S. cerevisiae deletion strains, locus YNL307C, strain MCK1, active compounds read low 1.01 | S. cerevisiae deletion strains, locus YNL322C, strain KRE1 (second series), active compounds read low 1.05 | S. cerevisiae deletion strains, locus YNR049C, strain mso1, active compounds read low 1.01 | S. cerevisiae deletion strains, locus YNR052C, strain pop2, active compounds read low 1.01 | S. cerevisiae deletion strains, locus YOL006C, strain TOP1, active compounds read low 0.929 | S. cerevisiae deletion strains, locus YOL012C, strain htz1 0.793 | S. cerevisiae deletion strains, locus YOL147C, strain pex11, active compounds read low 0.994 | S. cerevisiae deletion strains, locus YOR001W, strain rrp6, active compounds read low 0.983 | S. cerevisiae deletion strains, locus YOR061W, strain CKA2, active compounds read low 0.961 | S. cerevisiae deletion strains, locus YOR069W, strain VPS5, active compounds read low 1.01 | S. cerevisiae deletion strains, locus YOR070C, strain gyp1, active compounds read low 1 | S. cerevisiae deletion strains, locus YOR080W, strain dia2, active compounds read low 1.01 | S. cerevisiae deletion strains, locus YOR083W, strain WHI5, active compounds read low 0.988 | S. cerevisiae deletion strains, locus YOR106W, strain vam3, active compounds read low 1 | S. cerevisiae deletion strains, locus YOR136W, strain idh2, active compounds read low 0.992 | S. cerevisiae deletion strains, locus YOR144C, strain elg1, active compounds read low 1 | S. cerevisiae deletion strains, locus YOR184W, strain ser1, active compounds read low 1.01 | S. cerevisiae deletion strains, locus YOR231W, strain MKK1, active compounds read low 0.988 | S. cerevisiae deletion strains, locus YOR265W, strain rbl2, active compounds read low 1 | S. cerevisiae deletion strains, locus YOR270C, strain vph1, active compounds read low 0.848 | S. cerevisiae deletion strains, locus YOR290C, strain snf2, active compounds read low 1.05 | S. cerevisiae deletion strains, locus YOR316C, strain cot1, active compounds read low 1 | S. cerevisiae deletion strains, locus YPL051W, strain arl3, active compounds read low 1.04 | S. cerevisiae deletion strains, locus YPL055C, strain LGE1, active compounds read low 0.873 | S. cerevisiae deletion strains, locus YPL078C, strain atp4, active compounds read low 1.02 | S. cerevisiae deletion strains, locus YPL106C, strain sse1, active compounds read low 1.13 | S. cerevisiae deletion strains, locus YPL240C, strain hsp82, active compounds read low 1.01 | S. cerevisiae deletion strains, locus YPL256C, strain CLN2, active compounds read low 1.04 | S. cerevisiae deletion strains, locus YPR119W, strain clb2, active compounds read low 1 | S. cerevisiae deletion strains, locus YPR141C, strain kar3, active compounds read low 0.997 | S. cerevisiae deletion strains, locus YPR163C, strain tif3, active compounds read low 0.998 | S. cerevisiae deletion strains, locus YPR167C, strain met16, active compounds read low 1 | S. cerevisiae deletion strains, strain wtn01, active compounds read low 1.03 | S. cerevisiae strains, strain wild type, active compounds read low 0.979
